# Source: PubChem BioAssay (NCATS)
# Results filed as inconclusive are left out. A call without a number means that no potency is given here. Activity calls are given as the source filed them. Calls come from the whole dose curve; as a rule, active = well fitted inhibition curve with a large enough effect; inconclusive = small, poorly fitted or top-dose-only effect; inactive = flat fitted curve, though single readings scatter.
# Test system: astro (control astrocytes)
# Test: Drug repurposing screens with cells derived from glioblastoma tumor samples (AID 1345199); note: nearly all actives have a fitted effect of over 40% in size
# Details: viability, ATP luminescence, 48 h; series mostly up to 45.9 µM
# Procedure: CD133+ cells were isolated from GBM patient biopsies and cultured as neurospheres. Neurospheres from four patients were used to screen the NCATS pharmaceutical collection (NPC) library of approved drugs and bioactive compounds. […] The neurospheres were incubated with drugs for 48 hours in 1536-well format, then assayed with an ATP content cell viability assay. […] These hits were cherry picked to confirm activity in the four original GBM lines screened plus three other slower growing GMB lines (unable to yield enough cells for a full primary screen). Variable activities of the confirmed primary hits in the different GBM patient lines were observed. The patient line 206 responded to the greatest number of compounds and line 923 responded to the least amount of active compounds.
# Potency is the fitted concentration of half-maximal effect.
row,SMILES,Potency
1,O=C(Nc1cccc2c(=O)cc(-c3nn[nH]n3)oc12)c1ccc(OCCCCc2ccccc2)cc1,inactive
2,NCC1CCC(C(=O)O)CC1 (configuration not stated),inactive
3,Fc1ccc(C(c2ccc(F)cc2)N2CCN(CC=Cc3ccccc3)CC2)cc1,35.5 µM (active)
4,CN1CC(=O)N2C(Cc3c([nH]c4ccccc34)[C@H]2c2ccc3c(c2)OCO3)C1=O (some centres not stated),inactive
5,O=C(O)c1nc(=O)[nH]c(=O)[nH]1,inactive
6,CCC[C@H](N[C@@H](C)C(=O)N1[C@@H]2CCCC[C@H]2C[C@H]1C(=O)O)C(=O)OCC,inactive
7,CN(C)CCN(Cc1ccc(Cl)cc1)c1ccccn1,inactive
8,CN1CCN2c3ncccc3Cc3ccccc3C2C1 (configuration not stated),inactive
9,O=C(CCCN1CCN(c2ccc(F)cc2)CC1)NC1c2ccccc2CSc2ccccc21 (configuration not stated),inactive
10,NS(=O)(=O)c1cc(Cl)c(Cl)c(S(N)(=O)=O)c1,inactive
11,COc1ccnc(CS(=O)c2nc3ccc(OC(F)F)cc3[nH]2)c1OC (configuration not stated),inactive
12,CC[C@H]1OC(=O)[C@H](C)[C@@H](O[C@H]2C[C@@](C)(OC)[C@@H](O)[C@H](C)O2)[C@H](C)[C@@H](O[C@@H]2O[C@H](C)C[C@H](N(C)C)[C@H]2O)[C@](C)(O)C[C@H](C)C(=NOCOCCOC)[C@H](C)[C@@H](O)[C@]1(C)O,inactive
13,CC(C)(CO)[C@@H](O)C(=O)NCCC(=O)O,inactive
14,CS(=O)(=O)c1ccc(C2=C(c3ccccc3)C(=O)OC2)cc1,inactive
15,CC[C@H](C)C(=O)O[C@H]1C[C@H](O)C=C2C=C[C@H](C)[C@H](CC[C@@H](O)C[C@@H](O)CC(=O)O)[C@H]21,inactive
16,CC(C)CN(C[C@@H](O)[C@H](Cc1ccccc1)NC(=O)O[C@H]1CO[C@H]2OCC[C@H]21)S(=O)(=O)c1ccc(N)cc1,inactive
17,N#Cc1c(N(CC(=O)O)CC(=O)O)sc(C(=O)O)c1CC(=O)O,inactive
18,COc1ccc(-c2nc3ccc(C4=NNC(=O)CC4C)cc3[nH]2)cc1 (configuration not stated),11.2 µM (active)
19,CCCCC(F)(F)[C@@]1(O)CC[C@H]2[C@H](CC(=O)[C@@H]2CCCCCCC(=O)O)O1,inactive
20,COc1cc2c(cc1OC)CC(=O)N(CCCN(C)C[C@H]1Cc3cc(OC)c(OC)cc31)CC2,inactive
21,Clc1ccc(COC(Cn2ccnc2)c2ccc(Cl)cc2Cl)c(Cl)c1 (configuration not stated),inactive
22,CCC(=O)OCC(=O)[C@@]1(OC(=O)CC)[C@@H](C)C[C@@H]2[C@H]3CCC4=CC(=O)C=C[C@]4(C)[C@@]3(F)[C@@H](O)C[C@@]21C,inactive
